This passage reports outcome and AC50 results from PubChem BioAssay (EPA / NIEHS).

Test [1] has as its target Peroxisome proliferator-activated receptor gamma (Homo sapiens) (UniProt P37231). Briefly: ATG_PPARg_TRANS: Attagene TRANS-FACTORIAL HepG2 Assay for human Peroxisome Proliferator-activated Receptor-gamma (PPARg) (AID 2283007). In a few lines: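 Multiplexed reporter transcription units in HepG2, 24 h dosing, reporter transcripts quantified by fluorescent RT-PCR and capillary electrophoresis. Increase over DMSO scored.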

The target of test [2] is Nuclear receptor subfamily 1 group I member 2 (Homo sapiens) (UniProt O75469). Briefly: ATG_PXR_TRANS: Attagene TRANS-FACTORIAL HepG2 Assay for human Pregnane X Receptor (PXR) (AID 2283008). In a few lines: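 Transient HepG2 transfectants carrying multiplexed reporter transcription units; PXR activity read through a Gal4 chimera. 24 h exposure. RT-PCR/CE fluorescence; upward curve fit referenced to DMSO.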
Sequence of Nuclear receptor subfamily 1 group I member 2 (Homo sapiens) (O75469 whole entry, looked up, the tested form may be a part): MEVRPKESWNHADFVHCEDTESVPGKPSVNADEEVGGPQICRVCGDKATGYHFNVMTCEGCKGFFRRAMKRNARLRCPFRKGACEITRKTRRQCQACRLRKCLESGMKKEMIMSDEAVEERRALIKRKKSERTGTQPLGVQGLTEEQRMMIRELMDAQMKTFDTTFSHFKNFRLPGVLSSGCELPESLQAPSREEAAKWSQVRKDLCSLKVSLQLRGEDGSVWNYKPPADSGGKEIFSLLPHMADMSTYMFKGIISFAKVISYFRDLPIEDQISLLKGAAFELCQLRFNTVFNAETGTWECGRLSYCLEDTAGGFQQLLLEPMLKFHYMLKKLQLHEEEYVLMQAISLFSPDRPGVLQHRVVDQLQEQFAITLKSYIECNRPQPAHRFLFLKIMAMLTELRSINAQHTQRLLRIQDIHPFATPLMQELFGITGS

The target of test [3] is human Retinoic Acid Receptor gamma (RARg), RARG (gene 5916) (UniProt P13631). Briefly: ATG_RARg_TRANS: Attagene TRANS-FACTORIAL HepG2 Assay for human Retinoic Acid Receptor gamma (RARg) (AID 2283009). In a few lines:
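TRANS format measured activity of exogenous NR-GAL4 fusion (RARg) in transfected HepG2 liver cells after 24 h dosing. Induced reporter RNA was detected by RT-PCR/capillary electrophoresis fluorescence, analysed in the positive direction against DMSO.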

In test [4] the target is human RAR-related Orphan Receptor beta (RORb), RORB (gene 6096) (UniProt Q92753). Kind of test: ATG_RORb_TRANS: Attagene TRANS-FACTORIAL HepG2 Assay for human RAR-related Orphan Receptor beta (RORb) (AID 2283010). In a few lines:
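Transfect HepG2 with multiple GAL4-UAS reporter transcription units; dose chemicals for 24 h; isolate RNA, reverse-transcribe and PCR-amplify reporter sequences; label, digest and resolve fragments by capillary electrophoresis; fit increases relative to DMSO.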

Test [5] concerns the target Retinoic acid receptor RXR-alpha (Homo sapiens) (UniProt P19793). Briefly: ATG_RXRa_TRANS: Attagene TRANS-FACTORIAL HepG2 Assay for human Retinoid X Receptor alpha (RXRa) (AID 2283012). In a few lines: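 Measures exogenous chimeric NR-GAL4 activity in transfected HepG2 liver cells after 24 h of dosing. Induced reporter mRNA was detected by RT-PCR with capillary electrophoresis, and gain of signal was analysed against DMSO.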

Test [6] concerns the target human RAR-related Orphan Receptor gamma (RORg), RORC (gene 6097) (UniProt P51449). Kind of test: ATG_RORg_TRANS: Attagene TRANS-FACTORIAL HepG2 Assay for human RAR-related Orphan Receptor gamma (RORg) (AID 2283011). In a few lines:
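Reporter transcripts from a transfected RORg-GAL4 chimera in HepG2 cells were quantified 24 h after dosing by RT-PCR, 6-FAM labelling, HpaI digestion and capillary electrophoresis; increases over DMSO baseline were fitted.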

The target of test [7] is human Retinoid X Receptor beta (RXRb), RXRB (gene 6257) (UniProt P28702). Briefly: ATG_RXRb_TRANS: Attagene TRANS-FACTORIAL HepG2 Assay for human Retinoid X Receptor beta (RXRb) (AID 2283013). In a few lines: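 Chimeric receptor-Gal4 activity was assessed in transiently transfected human HepG2 cells after 24 h exposure. Transcripts from GAL4-UAS reporters were quantified by fluorescent RT-PCR and capillary electrophoresis, with DMSO as negative control and baseline.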
Sequence of human Retinoid X Receptor beta (RXRb), RXRB (gene 6257) (P28702 whole entry, looked up, the tested form may be a part): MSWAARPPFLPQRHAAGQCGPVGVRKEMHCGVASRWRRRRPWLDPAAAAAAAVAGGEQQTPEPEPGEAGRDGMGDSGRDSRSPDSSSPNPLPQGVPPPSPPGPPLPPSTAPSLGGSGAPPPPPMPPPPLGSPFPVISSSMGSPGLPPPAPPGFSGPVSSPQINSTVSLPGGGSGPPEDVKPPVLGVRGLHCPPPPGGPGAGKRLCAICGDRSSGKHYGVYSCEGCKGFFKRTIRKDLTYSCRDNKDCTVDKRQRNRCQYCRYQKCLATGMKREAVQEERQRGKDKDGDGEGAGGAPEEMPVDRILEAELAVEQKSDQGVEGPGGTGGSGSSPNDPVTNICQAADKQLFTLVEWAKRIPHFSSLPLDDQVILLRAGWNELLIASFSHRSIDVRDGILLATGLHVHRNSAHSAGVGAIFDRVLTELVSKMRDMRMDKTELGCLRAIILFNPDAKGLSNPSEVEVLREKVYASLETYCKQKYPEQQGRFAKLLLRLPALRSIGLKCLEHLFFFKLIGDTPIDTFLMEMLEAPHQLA

Test [8] deals with human Thyroid Receptor alpha (THRa1), THRA (gene 7067) (UniProt P10827). Briefly: ATG_THRa1_TRANS: Attagene TRANS-FACTORIAL HepG2 Assay for human Thyroid Receptor alpha (THRa1) (AID 2283014). In a few lines: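 Transcripts from GAL4-UAS-driven reporters, measured after 24 h compound exposure by RT-PCR plus capillary electrophoresis of 6-FAM-labeled fragments, were fitted for gain of signal relative to DMSO. Cells: transiently transfected HepG2 expressing NR-Gal4 chimeras.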
Sequence of human Thyroid Receptor alpha (THRa1), THRA (gene 7067) (P10827 whole entry, looked up, the tested form may be a part): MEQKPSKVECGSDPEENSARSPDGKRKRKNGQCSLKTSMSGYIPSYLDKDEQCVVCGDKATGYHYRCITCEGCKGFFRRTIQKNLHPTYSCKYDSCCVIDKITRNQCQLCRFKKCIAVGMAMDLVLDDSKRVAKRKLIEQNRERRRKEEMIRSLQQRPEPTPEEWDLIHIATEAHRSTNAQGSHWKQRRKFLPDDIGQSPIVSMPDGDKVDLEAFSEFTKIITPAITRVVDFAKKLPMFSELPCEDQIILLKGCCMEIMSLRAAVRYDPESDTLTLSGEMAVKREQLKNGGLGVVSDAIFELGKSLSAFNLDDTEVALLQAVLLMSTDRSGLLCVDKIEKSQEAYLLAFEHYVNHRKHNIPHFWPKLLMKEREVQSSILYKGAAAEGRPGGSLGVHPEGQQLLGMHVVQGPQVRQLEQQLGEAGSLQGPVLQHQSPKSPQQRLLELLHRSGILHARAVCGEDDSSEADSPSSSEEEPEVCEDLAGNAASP

Broadly, the AC50 is the midpoint of the concentration-response curve, whichever way the signal moves.

Molecules are shown by their SMILES. Inconclusive results are not listed. Activity calls are given as the source filed them. The calls were made as follows: active = hit-call score of the fitted dose curve at least 0.9, where 1 is the maximum; inconclusive = response in the unintended direction; inactive = score below 0.9.

Sequence of human RAR-related Orphan Receptor gamma (RORg), RORC (gene 6097) (P51449 whole entry, looked up, the tested form may be a part): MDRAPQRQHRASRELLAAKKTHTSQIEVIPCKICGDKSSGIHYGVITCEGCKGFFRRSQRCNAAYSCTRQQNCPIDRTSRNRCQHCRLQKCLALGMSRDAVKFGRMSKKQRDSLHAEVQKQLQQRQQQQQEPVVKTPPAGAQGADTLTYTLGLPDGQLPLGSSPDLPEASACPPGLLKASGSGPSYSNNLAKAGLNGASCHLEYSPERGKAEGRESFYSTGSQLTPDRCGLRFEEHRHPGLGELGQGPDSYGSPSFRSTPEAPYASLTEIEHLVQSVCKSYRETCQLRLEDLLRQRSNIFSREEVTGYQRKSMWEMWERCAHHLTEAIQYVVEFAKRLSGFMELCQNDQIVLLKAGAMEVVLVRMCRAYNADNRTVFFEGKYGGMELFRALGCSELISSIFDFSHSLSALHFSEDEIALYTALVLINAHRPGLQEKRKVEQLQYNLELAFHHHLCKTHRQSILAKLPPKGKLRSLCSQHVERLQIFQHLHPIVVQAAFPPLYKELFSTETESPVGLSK
Sequence of Peroxisome proliferator-activated receptor gamma (Homo sapiens) (P37231 whole entry, looked up): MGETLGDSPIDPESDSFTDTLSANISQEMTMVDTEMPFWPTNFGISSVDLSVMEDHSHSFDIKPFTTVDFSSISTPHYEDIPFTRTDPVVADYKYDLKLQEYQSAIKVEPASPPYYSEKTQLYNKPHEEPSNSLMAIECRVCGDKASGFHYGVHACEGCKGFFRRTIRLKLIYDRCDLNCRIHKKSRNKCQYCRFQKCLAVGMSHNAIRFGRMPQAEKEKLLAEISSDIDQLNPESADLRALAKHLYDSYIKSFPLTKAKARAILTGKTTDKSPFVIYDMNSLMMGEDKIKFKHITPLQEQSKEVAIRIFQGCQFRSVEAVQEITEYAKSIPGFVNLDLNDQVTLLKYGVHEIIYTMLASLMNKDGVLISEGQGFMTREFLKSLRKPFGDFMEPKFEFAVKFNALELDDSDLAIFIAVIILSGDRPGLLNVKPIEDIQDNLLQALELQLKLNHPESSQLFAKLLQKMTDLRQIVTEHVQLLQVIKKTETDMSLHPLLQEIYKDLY
Sequence of human RAR-related Orphan Receptor beta (RORb), RORB (gene 6096) (Q92753 whole entry, looked up, the tested form may be a part): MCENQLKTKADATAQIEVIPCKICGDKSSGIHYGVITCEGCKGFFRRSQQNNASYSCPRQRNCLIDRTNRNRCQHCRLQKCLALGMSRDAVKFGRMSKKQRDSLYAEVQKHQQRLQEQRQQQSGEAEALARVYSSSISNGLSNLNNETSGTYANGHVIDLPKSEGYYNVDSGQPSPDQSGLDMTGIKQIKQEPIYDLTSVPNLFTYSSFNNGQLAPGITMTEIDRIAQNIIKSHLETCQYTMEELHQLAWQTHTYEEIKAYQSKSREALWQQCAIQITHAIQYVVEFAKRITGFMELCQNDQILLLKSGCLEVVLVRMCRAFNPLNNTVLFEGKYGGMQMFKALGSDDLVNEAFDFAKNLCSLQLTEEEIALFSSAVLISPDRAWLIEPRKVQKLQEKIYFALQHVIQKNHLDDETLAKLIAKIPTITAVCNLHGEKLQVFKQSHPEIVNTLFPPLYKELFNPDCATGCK
Sequence of Retinoic acid receptor RXR-alpha (Homo sapiens) (P19793 whole entry, looked up, the tested form may be a part): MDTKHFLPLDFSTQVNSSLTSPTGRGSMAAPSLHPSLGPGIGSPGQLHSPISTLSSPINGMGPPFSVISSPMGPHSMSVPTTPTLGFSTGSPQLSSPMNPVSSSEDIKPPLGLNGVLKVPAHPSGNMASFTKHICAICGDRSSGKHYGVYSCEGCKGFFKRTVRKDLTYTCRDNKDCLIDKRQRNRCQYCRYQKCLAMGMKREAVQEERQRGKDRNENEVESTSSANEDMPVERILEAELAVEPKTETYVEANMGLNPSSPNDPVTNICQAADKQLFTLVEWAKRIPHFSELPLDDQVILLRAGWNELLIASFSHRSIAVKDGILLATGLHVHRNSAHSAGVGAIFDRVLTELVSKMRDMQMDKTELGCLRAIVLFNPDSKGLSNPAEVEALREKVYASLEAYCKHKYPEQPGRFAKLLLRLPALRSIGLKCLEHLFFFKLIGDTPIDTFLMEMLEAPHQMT
Sequence of human Retinoic Acid Receptor gamma (RARg), RARG (gene 5916) (P13631 whole entry, looked up, the tested form may be a part): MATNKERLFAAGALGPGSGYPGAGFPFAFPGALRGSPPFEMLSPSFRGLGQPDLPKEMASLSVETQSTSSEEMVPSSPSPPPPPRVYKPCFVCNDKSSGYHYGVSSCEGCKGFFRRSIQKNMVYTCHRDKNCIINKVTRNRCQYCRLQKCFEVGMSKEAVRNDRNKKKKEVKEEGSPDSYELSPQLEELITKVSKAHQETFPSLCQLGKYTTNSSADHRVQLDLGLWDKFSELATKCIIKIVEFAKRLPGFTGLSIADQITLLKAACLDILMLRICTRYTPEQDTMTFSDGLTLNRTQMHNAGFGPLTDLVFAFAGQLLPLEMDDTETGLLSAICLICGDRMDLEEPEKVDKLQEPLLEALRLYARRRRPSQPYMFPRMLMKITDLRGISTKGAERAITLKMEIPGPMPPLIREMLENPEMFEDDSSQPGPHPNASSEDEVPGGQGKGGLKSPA

Turning to `CC(O)CN` (centres undefined), the call in test [1], in test [2], in test [3], in test [4] and in test [5] was inactive.
`CCCCCCC(O)CCOC(C)=O` (centres undefined): the outcome in test [1], in test [6], in test [5] and in test [7] was inactive. For the same compound, the AC50 in test [2] was 15.2 µM (active).
As to `CC(C)OB(OC(C)C)OC(C)C`, the result in test [1], in test [2], in test [4], in test [6] and in test [8] was inactive.
As to `C=CCOCC(O)CO` (centres undefined), the result in test [2], in test [4], in test [6] and in test [5] was inactive.
Consider `CCCC1CCOC(C)S1` (centres undefined), for which the compound was classed as inactive in test [2], in test [6] and in test [5].
Take `O=C(O)c1ccco1`: the compound was classed as inactive in test [2], in test [5] and in test [7].
For the compound `CCCCCCCCCCCCN1CCOCC1`, the call in test [1], in test [2], in test [5] and in test [8] was inactive. Moreover, the AC50 in test [7] is 42.8 µM (active).
In the case of `Cc1ccc(C(C)(C)O)cc1`, the compound was called inactive in test [2], in test [4], in test [6] and in test [5].
